# Shown are actives, neighbours in structure and some others; about 17% of the full set was active somewhere.
# TDP1 inh: blocks human tyrosyl-DNA phosphodiesterase 1 | recombinant TDP1, AlphaScreen DNA substrate cleavage | Potency, µM (top dose mostly 130 µM), for the others: at the top dose activity change, negative = inhibition, most hits filed as inhibitors | hit rate 0.28% among 350,000; also: % is scaled to controls: 0 for no effect and ±100 for the full control effect; nearly all actives have a fitted effect of over 40% in size
#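 Tdp1 1 nM final; 15 min RT w/ cpd; substrate 15 nM, 5 min; beads 10 ug/ml, 10 min; AlphaScreen read. Neg ctrl: no enzyme.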
# ClpP mod: qHTS Assay for Activators of ClpP; ATP-dependent Clp protease proteolytic subunit (Bacillus subtilis (strain 168)), P80244; hit rate 1.9% among 340,000; Potency, µM (series often up to 57.5 µM), without a hit: at the highest dose activity change, negative = active; purified B. subtilis ClpP, FRET peptide cleavage, 20 min; AID 651965, 2013; active = well fitted falling curve with a large enough effect; inconclusive = small, poorly fitted or top-dose-only effect; inactive = no such curve, though single readings can be large or run the other way; also: the source files actives as falling curves though it sought activators and does not explain the sign; nearly all actives have a fitted effect of over 65% in size
# Target sequence (P80244 whole entry, looked up): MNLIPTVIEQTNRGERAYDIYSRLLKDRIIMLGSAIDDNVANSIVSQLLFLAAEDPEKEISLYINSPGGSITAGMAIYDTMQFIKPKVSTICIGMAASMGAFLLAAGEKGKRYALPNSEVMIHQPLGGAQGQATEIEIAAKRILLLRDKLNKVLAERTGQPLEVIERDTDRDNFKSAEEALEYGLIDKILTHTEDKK
#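 FRET quenching reversal measured ClpP activation: 10 microg/mL B. subtilis ClpP at pH 8 with the FRET-FV decapeptide, read at 430 nm after 320 nm excitation. The 20-min minus 0-min signal was scaled between DMSO/no-enzyme wells and ADEP (5.8 microM final).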
# DT40 TDP1 no CPT: qHTS for Inhibitors of human tyrosyl-DNA phosphodiesterase 1 (TDP1): qHTS in cells in absence of CPT. hit rate 15% among 420,000. Potency, µM (top dose mostly 46.2 µM), for the others: top-dose activity change, negative = growth inhibition, usual class: inhibitors. DT40 Tdp1-/- hTDP1 cells, no CPT, ATP luminescence, 48 h; also: % is scaled to controls: 0 for no effect and ±100 for the full control effect; nearly all actives have a fitted effect of over 55% in size
#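 Stably hTDP1-transfected Tdp1-null chicken DT40 cells were treated with library compounds minus camptothecin and grown for at least 48 hr at 37 °C, after which cellular ATP was quantified by luminescence.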
# DT40 TDP1 CPT: DT40-hTDP1 cell growth loss with CPT; chicken DT40 Tdp1-/-;hTDP1 cells + 20 nM CPT, ATP luminescence, 48 h; Potency, µM (doses to about 46.2 µM), without a hit: top-dose activity change, negative = growth inhibition, most hits filed as inhibitors; hit rate 12% among 420,000; AID 686979; also: % is scaled to controls: 0 for no effect and ±100 for the full control effect; nearly all actives have a fitted effect of over 55% in size
#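 Chicken DT40 Tdp1-/- cells complemented with human TDP1, 400 cells/well, exposed to compounds plus 20 nM camptothecin for at least 48 h at 37 C; viability read as ATP content by CellTiter-Glo luminescence.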
# Numbers without * were called inactive; ? = inconclusive; · = no result given; ! = not confirmed by another sample; [ ] = dose if it differs, or a comment. Unless noted, calls follow the shape of the dose curve; as a rule, active = well fitted curve in the direction sought with a large enough effect; inconclusive = small, poorly fitted or top-dose-only effect, or another doubt; inactive = no such curve, though single readings can be large; an effect the other way counts as inactive or inconclusive. Potency is read from the fitted curve at half-maximal effect.
SMILES,TDP1 inh,ClpP mod,DT40 TDP1 no CPT,DT40 TDP1 CPT
COC(=O)C1=C(c2ccc(F)cc2OCc2ccccc2)C[C@@H]2CC[C@H]1N2C(=O)NC1Cc2ccccc2C1,1%,-5%,26µM*,?
O=C(O)CCC(=O)NCCC1=c2ccccc2=N/C1=C\c1c(O)n(Cc2ccc(F)cc2)c(=S)[nH]c1=O,35µM*,·,0%,49%
CCCCCl,18%,·,-2%,-19%
C=C(C)C1Cc2c(ccc3c2OC2COc4cc(OC)c(OC)cc4C2C3=O)O1 (configuration not stated),14%,·,0.1µM*,0.052µM*
O=C(NCCN1CCC2(CC1)C(=O)NCN2c1cccc(F)c1)c1ccc2ccccc2c1,·,-1%,?,?
Cn1c(=O)oc2cc(S(=O)(=O)N3CCCC(C(=O)N4CCN(c5ccc(Cl)cc5)CC4)C3)ccc21 (configuration not stated),9%,0%,1.3µM*,5.2µM*
CC(C)N(CC[C@@](C(N)=O)(c1ccccc1)c1ccccn1)C(C)C,15%[21 µM],·,·,·
CC(=O)O[C@H]1C[C@@H]2OC3C=C(C)CCC3(C)[C@@]1(C)[C@@]21CO1 (some centres not stated),·,-3%,1µM*,0.58µM*
O=C(c1ccc2c(c1)N(Cc1ccc(F)cc1Cl)C(=O)c1ccccc1S2)N1CCC2(CC1)OCCO2,8%,0%,23µM*,23µM*
CCOP(=O)(OCC)c1nc(-c2ccccc2)oc1NCc1ccccc1,-6%,?,?,?
O=C(COC(=O)Cc1ccccc1)Nc1cc(S(=O)(=O)N2CCCCC2)ccc1Cl,-4%,-3%,-18%,-7%
O=C(Nc1nc2ccccc2s1)c1cccn(Cc2ccccc2)c1=O,3%,-3%,?,?
COP(=S)(OC)Oc1ccc(SC)c(C)c1,-3%[56.1 µM],-2%,-12%,-11%
N#Cc1ccc2nc(-c3ccc(CN4CCC(n5c(=O)[nH]c6ccccc65)CC4)cc3)c(-c3ccccc3)nc2c1,·,-4%,9.2µM*,5.8µM*
CCOC(=O)c1ccc(N=C(CC)c2c(O)n(C)c(=O)n(C)c2=O)cc1,3%,25µM*,18µM*,?
Nc1ccc2c(c1)oc1ccccc12,2%,13µM*,-21%,0%
COc1ccccc1OP(=O)(Nc1ccc(Br)cc1)Oc1ccccc1OC,·,0%,?,?
O=c1[nH]c2ccccc2n1C1CCN(C(c2cc3ccccc3o2)c2nnnn2-c2ccc3c(c2)OCCO3)CC1 (configuration not stated),·,0%,15µM*,?
COc1ccc(NC(=O)N2CC[C@@]3(CCCN(C(=O)Oc4ccccc4)C3)C2)cc1,·,·,-2%,8%
Nc1ccc(-c2ccccc2)cc1,19%,?,-10%,-16%
O=c1[nH]c2ccccc2n1C1CCN(C(c2nnnn2C2CCCCC2)C2CC2)CC1 (configuration not stated),·,-1%,15µM*,?
O=S(=O)(c1ccc(Cl)cc1)N1CCCC1c1cccnc1 (configuration not stated),3%,1%,-12%,-1%
O=C(Nc1ccccc1-c1ccc(Cl)cc1)c1cccnc1Cl,15%,·,?,?
C#C[C@]1(O)CC[C@H]2[C@@H]3CCC4=Cc5nc6nc7ccccc7n6cc5C[C@]4(C)[C@H]3CC[C@@]21C,·,-4%,12µM*,?
Cc1c(Cl)cccc1NC(=O)CN1C(=O)C(C)N=C(c2ccccc2)c2ccccc21 (configuration not stated),-2%,0%,23µM*,-15%
O=C(O)[C@H]1[C@H]2CN[C@H](C(=O)O)[C@H]21,-1%,·,-22%,-6%
CCOC(=O)C1=C(C)OC(N)=C(C(=O)OCC)C12C(=O)Nc1ccc(Br)cc12 (configuration not stated),-1%,-2%,?,?
Clc1ccc2c(c1)C(OC1CN3CCC1CC3)c1ccccc1CS2 (configuration not stated),7%,-1%,15µM*,16µM*
CCOc1cc(/C=N/NC(=O)c2cccs2)ccc1OC(=O)N1CCOCC1,3%,·,16µM*,?
